This is an account of results in PubChem BioAssay (NCI).

This is part of a sample that, as a whole, favours compounds with a hit. Of some 83,000 tested, about 20% had one in any assay.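 Percent growth is the endpoint: 0 to 100 indicates growth inhibition (40 means 60% inhibition), 0 means no net growth, and negative values indicate cell death.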 The source made the active and inactive calls. The calls were made as follows: active = growth percent below 10; inactive = the rest.

This experiment relates to HL-60(TB) leukemia. Put plainly: NCI-60 one-dose screen, 48 h (100 = growth as untreated, 0 = no growth, -100 = all killed). Particulars: 10 µM unless noted.
For the molecule `CCC(=O)Nc1nnc(Cc2ccc(OC)c(OC)c2)s1`, the growth was 53.2% (inactive).
The value for `O=C(Nc1ccc(Cl)cc1F)c1cc(Cl)ccc1O` was -48% (active).
For `CN1CCN(c2ccc3cc(-c4nc5ccccc5[nH]4)c(=O)oc3c2)CC1`, the growth is 73% (inactive).
Take `O=C(Nc1ccc(N2CCCCC2)c(Cl)c1)c1ccc(Br)o1`: the growth is 46.3% (inactive).
